The source made the active and inactive calls. The calls were made as follows: active = hit-call score of the fitted dose curve at least 0.9, where 1 is the maximum; inactive = score below 0.9.
Columns and labels:
Details in all cases: mRNA level, 48 h; actives raise or lower the signal
[1] = read-out: Ezrin (EZR), EZR (gene 7430); assay: LTEA_HepaRG_EZR: Life Technologies and Expression Analysis (LTEA) Assay for Ezrin (EZR) using HepaRG (AID 2283491)
How it was run: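 Differentiated human HepaRG cells, 48 h after plating, were exposed in serum-free induction medium for 48 hours to eight half-log concentrations up to 100 uM in 0.5% DMSO. EZR mRNA was measured by TaqMan qRT-PCR, normalized to ACTB, GAPDH and POLR2A, and fitted bidirectionally against DMSO.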

[2] = read-out: Cytochrome P450 3A7 (Homo sapiens) (UniProt P24462); assay: LTEA_HepaRG_CYP3A7: Life Technologies and Expression Analysis (LTEA) Assay for CYP3A7 using HepaRG (AID 2283492)
How it was run: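 Differentiated HepaRG cells in serum-free induction medium exposed 48 h in duplicate to 8-point half-log series from 100 uM top in 0.5% DMSO. CYP3A7 mRNA by qRT-PCR, normalized to ACTB/GAPDH/POLR2A, bidirectional fit versus DMSO.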

[3] = read-out: CYP3A5 (gene 1577); assay: LTEA_HepaRG_CYP3A5: Life Technologies and Expression Analysis (LTEA) Assay for CYP3A5 using HepaRG (AID 2283493)
How it was run: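 Readout was CYP3A5 mRNA by qRT-PCR. HepaRG cultures were exposed for 48 h in serum-free induction medium to chemicals at up to 100 uM, and responses were fitted in both directions relative to DMSO vehicle.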

[4] = read-out: Fatty Acid-Binding Protein 1 (FABP1), FABP1 (gene 2168); assay: LTEA_HepaRG_FABP1: Life Technologies and Expression Analysis (LTEA) Assay for Fatty Acid-Binding Protein 1 (FABP1) using HepaRG (AID 2283494)
How it was run: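 qRT-PCR readout of FABP1 transcript (normalized to three housekeeping genes) after 48 h chemical exposure of HepaRG cells; eight concentrations, half-log steps, max 100 uM, 0.5% DMSO vehicle; gain or loss fitted relative to DMSO baseline.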

[5] = read-out: Cytochrome P450 4A22 (Homo sapiens) (UniProt Q5TCH4); assay: LTEA_HepaRG_CYP4A22: Life Technologies and Expression Analysis (LTEA) Assay for Cytochrome P450 4A22 (CYP4A22) using HepaRG (AID 2283495)
How it was run: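 Differentiated HepaRG cells in serum-free induction medium exposed 48 h in duplicate to eight half-log concentrations up to 100 uM in 0.5% DMSO. CYP4A22 mRNA quantified by TaqMan qRT-PCR, normalized to ACTB, GAPDH and POLR2A; bidirectional fit versus DMSO.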

[6] = read-out: Cytochrome P450 7A1 (Homo sapiens) (UniProt P22680); assay: LTEA_HepaRG_CYP7A1: Life Technologies and Expression Analysis (LTEA) Assay for Cytochrome P450 7A1 (CYP7A1) using HepaRG (AID 2283496)
How it was run: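 Using 0.5% DMSO as vehicle and baseline, chemicals were tested in duplicate over an 8-point range from 100 uM on HepaRG cells for 48 h; qRT-PCR signals were normalised to ACTB, GAPDH and POLR2A.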

[7] = read-out: Glutathione S-Transferase (GSTA2), GSTA2 (gene 2939); assay: LTEA_HepaRG_GSTA2: Life Technologies and Expression Analysis (LTEA) Assay for Glutathione S-Transferase (GSTA2) using HepaRG (AID 2283497)
How it was run: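 qRT-PCR readout of GSTA2 transcript, normalized to three housekeeping genes, fitted bidirectionally against 0.5% DMSO baseline. Differentiated HepaRG cells received compound for 48 h at 8 concentrations (top 100 uM, half-log steps).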

[8] = read-out: Glutamate-cysteine ligase catalytic (GCLC), GCLC (gene 2729); assay: LTEA_HepaRG_GCLC: Life Technologies and Expression Analysis (LTEA) Assay for Glutamate-cysteine ligase catalytic (GCLC) using HepaRG (AID 2283498)
How it was run: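 HepaRG, 48 h exposure, 8-pt half-log series from 100 uM, 0.5% DMSO vehicle; TaqMan qRT-PCR for GCLC mRNA, housekeeping-normalized; bidirectional curve fit vs DMSO baseline.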

[9] = read-out: growth arrest and DNA damage 45 (GADD45G), GADD45G (gene 10912); assay: LTEA_HepaRG_GADD45G: Life Technologies and Expression Analysis (LTEA) Assay for growth arrest and DNA damage 45 (GADD45G) using HepaRG (AID 2283499)
How it was run: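 Differentiated human HepaRG cells, 48 h post-plating, exposed 48 h in serum-free induction medium to 8 half-log concentrations (top 100 uM, 0.5% DMSO) in duplicate. GADD45G mRNA measured by Fluidigm TaqMan qRT-PCR, normalized to ACTB, GAPDH, POLR2A; bidirectional fit versus DMSO.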

[10] = read-out: Glutamate-cysteine ligase regulatory (GCLM), GCLM (gene 2730); assay: LTEA_HepaRG_GCLM: Life Technologies and Expression Analysis (LTEA) Assay for Glutamate-cysteine ligase regulatory (GCLM) using HepaRG (AID 2283500)
How it was run: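 In this multiplexed HepaRG gene-expression assay, GCLM mRNA change after 48 h treatment (8 concentrations, max 100 uM) was scored against DMSO by bidirectional curve fitting.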

[11] = read-out: Glutathione S-transferase M3 (GSTM3), GSTM3 (gene 2947); assay: LTEA_HepaRG_GSTM3: Life Technologies and Expression Analysis (LTEA) Assay for Glutathione S-transferase M3 (GSTM3) using HepaRG (AID 2283501)
How it was run: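 Differentiated human HepaRG cells were exposed in duplicate for 48 h in serum-free induction medium, 8 points from 100 uM top in half-log steps, 0.5% DMSO. GSTM3 mRNA was measured by TaqMan qRT-PCR, normalized to ACTB, GAPDH and POLR2A; bidirectional fit versus DMSO.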

[12] = read-out: Heat shock 70 kDa protein 1 (HSPA1A), gene 3303; assay: LTEA_HepaRG_HSPA1A: Life Technologies and Expression Analysis (LTEA) Assay for Heat shock 70 kDa protein 1 (HSPA1A) using HepaRG (AID 2283502)
How it was run: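 An oxidative-stress marker readout: HepaRG cells treated 48 h in duplicate with an eight-point series (highest 100 uM) had HSPA1A mRNA quantified by TaqMan qRT-PCR. Activity was fitted in both directions using 0.5% DMSO as baseline.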

[13] = read-out: HGF (gene 3082); assay: LTEA_HepaRG_HGF: Life Technologies and Expression Analysis (LTEA) Assay for Hepatocyte Growth Facto (HGF) using HepaRG (AID 2283505)
How it was run: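 Differentiated HepaRG cells in serum-free induction medium exposed 48 h in duplicate, 8 half-log concentrations from 100 uM in 0.5% DMSO. HGF mRNA by qRT-PCR, normalised to ACTB, GAPDH, POLR2A; bidirectional fitting.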

[14] = read-out: Insulin Like Growth Factor 1 (IGF1), IGF1 (gene 3479); assay: LTEA_HepaRG_IGF1: Life Technologies and Expression Analysis (LTEA) Assay for Insulin Like Growth Factor 1 (IGF1) using HepaRG (AID 2283506)
How it was run: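 Endpoint: IGF1 mRNA change by qRT-PCR, housekeeping-normalized, fitted bidirectionally relative to 0.5% DMSO vehicle. Human HepaRG cells were treated 48 h in serum-free induction medium, eight half-log concentrations topping at 100 uM.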

[15] = read-out: Intercellular Adhesion Molecule 1 (ICAM1), ICAM1 (gene 3383); assay: LTEA_HepaRG_ICAM1: Life Technologies and Expression Analysis (LTEA) Assay for Intercellular Adhesion Molecule 1 (ICAM1) using HepaRG (AID 2283507)
How it was run: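 Differentiated human HepaRG cells in serum-free induction medium exposed 48 h in duplicate to 8 half-log concentrations (top 100 uM, 0.5% DMSO). ICAM1 mRNA quantified by TaqMan qRT-PCR, normalized to ACTB, GAPDH and POLR2A; bidirectional fitting versus DMSO.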

[16] = read-out: Insulin-like growth factor-binding protein 1 (IGFBP1), IGFBP1 (gene 3484); assay: LTEA_HepaRG_IGFBP1: Life Technologies and Expression Analysis (LTEA) Assay for Insulin-like growth factor-binding protein 1 (IGFBP1) using HepaRG (AID 2283508)
How it was run: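 HepaRG cells, plated 48 h then switched to serum-free induction medium, exposed in duplicate for 48 h to 8-point half-log series from 100 uM in 0.5% DMSO. mRNA measured by qRT-PCR, normalized to ACTB/GAPDH/POLR2A; bidirectional fit versus DMSO.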

[17] = read-out: Interleukin 6 (IL6), IL6 (gene 3569); assay: LTEA_HepaRG_IL6: Life Technologies and Expression Analysis (LTEA) Assay for Interleukin 6 (IL6) using HepaRG (AID 2283509)
How it was run: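 qRT-PCR read-out of IL6 transcript, normalized to three housekeeping genes, after 48 h chemical exposure of HepaRG cells; 8-point half-log series, top 100 uM, 0.5% DMSO vehicle. Bidirectional curve fitting against DMSO baseline.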

[18] = read-out: Interleukin 6 Receptor (IL6R), IL6R (gene 3570); assay: LTEA_HepaRG_IL6R: Life Technologies and Expression Analysis (LTEA) Assay for Interleukin 6 Receptor (IL6R) using HepaRG (AID 2283510);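 as to AC50: TaqMan qRT-PCR signal normalized to ACTB GAPDH and POLR2A housekeeping genes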
How it was run: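 In this HepaRG screen, test chemicals act on cells for 48 h at up to 100 uM (eight half-log points, duplicate wells). IL6R expression is quantified by qRT-PCR after normalization to ACTB, GAPDH and POLR2A, with DMSO as baseline.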

[19] = read-out: 3-Hydroxy-3-Methylglutaryl-CoA Synthase 2 (HMGCS2), HMGCS2 (gene 3158); assay: LTEA_HepaRG_HMGCS2: Life Technologies and Expression Analysis (LTEA) Assay for 3-Hydroxy-3-Methylglutaryl-CoA Synthase 2 (HMGCS2) using HepaRG (AID 2283504)
How it was run: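 Human HepaRG cells in serum-free induction medium were exposed in duplicate for 48 h to 8-point half-log series from 100 uM top in 0.5% DMSO. HMGCS2 mRNA measured by TaqMan qRT-PCR, normalised to ACTB, GAPDH, POLR2A; bidirectional fit versus DMSO.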

[20] = read-out: Hypoxia-inducible factor 1-alpha (Homo sapiens) (UniProt Q16665); assay: LTEA_HepaRG_HIF1A: Life Technologies and Expression Analysis (LTEA) Assay for Hypoxia-inducible factor 1 (HIF1A) Trancription factor using HepaRG (AID 2283503)
How it was run: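 Gain- or loss-of-signal HIF1A mRNA changes are fitted against a DMSO baseline. HepaRG cultures receive eight concentrations, highest 100 uM, for 48 h in serum-free induction medium with 0.5% DMSO.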

Measured: AC50

Sequence of Hypoxia-inducible factor 1-alpha (Homo sapiens) (Q16665 whole entry, looked up): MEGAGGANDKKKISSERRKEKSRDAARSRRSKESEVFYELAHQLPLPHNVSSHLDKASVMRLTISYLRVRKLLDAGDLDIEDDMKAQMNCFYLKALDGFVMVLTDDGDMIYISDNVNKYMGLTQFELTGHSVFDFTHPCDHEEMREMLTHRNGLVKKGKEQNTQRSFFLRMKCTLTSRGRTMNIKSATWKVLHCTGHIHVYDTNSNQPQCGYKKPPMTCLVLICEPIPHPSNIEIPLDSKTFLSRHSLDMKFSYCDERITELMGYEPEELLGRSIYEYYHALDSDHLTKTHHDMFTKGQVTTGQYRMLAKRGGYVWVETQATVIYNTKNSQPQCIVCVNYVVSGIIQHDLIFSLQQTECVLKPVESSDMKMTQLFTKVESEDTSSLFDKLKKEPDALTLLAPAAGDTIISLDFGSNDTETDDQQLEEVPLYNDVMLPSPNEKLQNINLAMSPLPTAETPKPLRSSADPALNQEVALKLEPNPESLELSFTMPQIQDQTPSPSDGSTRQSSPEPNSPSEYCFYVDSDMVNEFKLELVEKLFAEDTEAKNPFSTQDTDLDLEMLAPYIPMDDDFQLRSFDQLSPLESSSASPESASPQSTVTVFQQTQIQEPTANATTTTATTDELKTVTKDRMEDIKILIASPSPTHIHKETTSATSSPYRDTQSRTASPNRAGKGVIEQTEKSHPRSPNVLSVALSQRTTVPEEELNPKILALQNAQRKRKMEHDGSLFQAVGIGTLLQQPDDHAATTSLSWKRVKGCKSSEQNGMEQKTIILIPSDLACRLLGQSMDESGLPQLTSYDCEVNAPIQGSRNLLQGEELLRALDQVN
Sequence of Cytochrome P450 3A7 (Homo sapiens) (P24462 whole entry, looked up): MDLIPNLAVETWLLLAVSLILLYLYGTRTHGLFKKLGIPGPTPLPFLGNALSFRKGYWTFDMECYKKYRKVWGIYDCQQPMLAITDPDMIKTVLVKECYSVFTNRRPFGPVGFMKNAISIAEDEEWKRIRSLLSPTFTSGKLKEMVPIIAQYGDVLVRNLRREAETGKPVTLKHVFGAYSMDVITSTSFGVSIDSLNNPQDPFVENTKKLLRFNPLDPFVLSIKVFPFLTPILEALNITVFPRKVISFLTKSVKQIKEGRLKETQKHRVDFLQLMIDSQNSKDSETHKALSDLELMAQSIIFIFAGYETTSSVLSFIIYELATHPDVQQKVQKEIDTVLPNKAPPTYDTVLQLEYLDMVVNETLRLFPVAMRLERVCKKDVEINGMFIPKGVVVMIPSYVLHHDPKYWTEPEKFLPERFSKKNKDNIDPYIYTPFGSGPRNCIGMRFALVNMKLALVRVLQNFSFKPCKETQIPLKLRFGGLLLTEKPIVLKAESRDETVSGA

Nc1ccc(S(=O)(=O)c2ccc(N)cc2)cc1
not listed: [19] | [20]
inactive: all other assays above

CCOC(=O)C(C)(C)Oc1ccc(Cl)cc1
active: [5] 25.7 µM | [19] 9.92 µM
not listed: [11] | [20]
inactive: all other assays above

Nc1ccccc1N
inactive: [1] | [10] | [20] | [13] | [15] | [17]
active: [3] 51.3 µM | [4] 72.6 µM | [5] 64.6 µM | [6] 79.9 µM | [7] 74.9 µM | [8] 86.4 µM | [9] 67.7 µM | [12] 50 µM | [19] 74 µM | [14] 66.8 µM | [16] 13.4 µM | [18] 72.3 µM

CCCCCCCCCCO
not listed: [11] | [19]
inactive: all other assays above

CNC(=O)[C@H]1O[C@@H](n2cnc3c(NCc4cc(Cl)ccc4OCc4cc(C)no4)ncnc32)[C@H](O)[C@@H]1N
not listed: [11] | [19]
inactive: all other assays above

Clc1cc(Cl)c(Cl)cc1Cl
not listed: [11] | [16]
inactive: all other assays above

COCCOCCOC
active: [8] 2.1 µM | [10] 0.925 µM | [20] 9.92 µM | [13] 1.5 µM | [15] 0.87 µM
not listed: [11] | [16] | [19]
inactive: all other assays above

CCCCC(CC)COC(=O)CC(C(=O)OCC(CC)CCCC)S(=O)(=O)O (stereo not given)
active: [3] 82.9 µM | [4] 91.6 µM | [6] 92 µM | [7] 82.2 µM | [8] 94.6 µM | [9] 87 µM | [10] 79.7 µM | [12] 38.1 µM | [19] 79.6 µM | [16] 90.7 µM | [17] 91.4 µM
inactive: [1] | [5] | [20] | [13] | [14] | [15] | [18]

CCCCCCCCCCCCCCCCCC(=O)O
not listed: [11] | [16] | [19]
inactive: all other assays above

COc1cc(S(=O)(=O)O)c(C)cc1N=Nc1c(O)ccc2cc(S(=O)(=O)O)ccc12
not listed: [11] | [19]
inactive: all other assays above

NCCO
not listed: [11] | [19]
inactive: all other assays above

O=c1[nH]cc(F)c(=O)[nH]1
active: [5] 35 µM | [6] 64.6 µM | [7] 78 µM | [18] 51 µM
not listed: [11] | [16] | [19] | [20]
inactive: all other assays above

Cc1ccc(C)c(C)c1
not listed: [11] | [19]
inactive: all other assays above

C=CCOC(=O)c1ccccc1C(=O)OCC=C
not listed: [11] | [16] | [19]
inactive: all other assays above

COc1ccc2c(c1)c(CC(=O)O)c(C)n2C(=O)c1ccc(Cl)cc1
not listed: [11] | [16]
inactive: all other assays above

From PubChem BioAssay (EPA / NIEHS)
